Assay results taken from ChEMBL document CHEMBL3988442, “University of Dundee, Small-Polar-MMV Screening Library” (2021).
Among all 69,000 compounds or so, about 950 (1.4%) showed an effect of 50% or more. The entries come from a sample that favours strong results as a whole.

system: Mycobacterium tuberculosis; experiment: Cornell M. t heat shock assay; assay type: functional, organism-based; set-up: dose or concentration left out as unconfirmed; also: in the data most compounds retested in dose-response had high values

Row | Compound | Percent Effect
1 | Cn1cc(CN2CCCC23CCN(C(=O)c2cccs2)CC3)cn1.O=C(O)C(F)(F)F | -13.39%
2 | O=C(O)C(F)(F)F.O=C(O)C(F)(F)F.c1cc(CO[C@H]2CC[C@H]3[C@H]2OCCN3Cc2nccs2)ccn1 | -1.961%
3 | CCC(=O)N1CCC2(CC1)COCCN2Cc1ccc(F)cc1.O=C(O)C(F)(F)F | -30.34%
4 | O=C(CCn1c(=O)oc2ccccc21)NCC(O)c1ccc(F)c(F)c1 (stereo not drawn) | 64.78%
5 | COCC(C)(CCO)NC(=O)Nc1cccc(Br)c1C (stereo not drawn) | 16.48%
6 | Cc1ccc(CN2CCOCC3(CCN(Cc4cccs4)C3)C2)o1.O=C(O)C(F)(F)F.O=C(O)C(F)(F)F (stereo not drawn) | -11.36%
7 | Cc1noc(C2CCN(C(=O)CCNc3ncccn3)CC2)n1 | 13.08%
8 | Cc1ccc(-c2nc(CN3CCn4c(C)nnc4C3)cs2)o1 | -2.255%
9 | CN(C)S(=O)(=O)NCc1cccnc1Oc1ccccc1 | -4.23%
10 | CCc1oc(C(=O)N2CC[C@H]3CC[C@@H](C2)N3)cc1CN(CC)CC | -18.46%
11 | O=C(O)C(F)(F)F.O=C(O)C(F)(F)F.O=C1[C@H]2CN(Cc3ccccn3)C[C@H]2CN1c1ccsc1 | -8.069%
12 | Cc1ccc2c(c1)C(NC(=O)N(C)C)CC21CCN(CC2CC2)CC1.O=C(O)C(F)(F)F (stereo not drawn) | -3.475%
13 | CC1(c2ccccc2)CCCN(Cc2cncn2C2CC2)C1 (stereo not drawn) | 105.6%
14 | COCCN1CCN(CCCS(C)(=O)=O)CC1C (stereo not drawn) | -16.37%
15 | CN(C)C(=O)CCCNc1ncc2c(n1)CCN2c1ccccc1 | 14.48%
16 | CCc1ccccc1-n1cc(O)c(C(=O)N2CCCCC2)n1 | 56%
17 | Cc1cnc(CN(C)C2CCN(CC(=O)Nc3nncs3)C2)o1.O=C(O)C(F)(F)F (stereo not drawn) | -4.89%
18 | Cc1nc(COc2ccc(CNCCn3cccn3)cc2)cs1 | -21.22%
19 | O=C(O)C(F)(F)F.O=C(O)C(F)(F)F.O=C(O)C(F)(F)F.c1ccc(CN2CC[C@]3(C[C@@H](Oc4ccccn4)CO3)C2)nc1 | -28.12%
20 | Cc1nc(CN2CCOCC3(CCN(c4ncccn4)CC3)C2)cs1.O=C(O)C(F)(F)F | -11.45%
21 | Cc1cnn(CC2CCCN2CC(=O)Nc2nc(C)cs2)c1 (stereo not drawn) | 100.4%

Row | Compound | Percent Effect
22 | COCCN1CCN(c2ccc3ccc(C(=O)NC4CC4)cn23)CC1 | -14.38%
23 | COc1ccc(CN(Cc2cccnc2)CC2CCCO2)c(OC)c1.O=C(O)CC(O)(CC(=O)O)C(=O)O (stereo not drawn) | 5.923%
24 | Cc1ccc(C(=O)N2CCc3c(CN4CCCC4)nn(C)c3C2)cc1C.O=C(O)C(F)(F)F | -28.38%
25 | CN(Cc1ccc(-n2cccn2)cc1)C[C@@H]1CCCN2CCCC[C@H]12 | -24.54%
26 | Cc1cc(C(F)(F)F)nc(CNc2cc(C)nc3cc(C)nn23)n1 | 65.55%
27 | COc1ccc(Cl)cc1CNCCCn1ccnc1 | 13.48%
28 | CCCc1nc(CNC(=O)Cc2csc(C)n2)cs1 | 8.263%
29 | O=C(CNC(=O)c1ccoc1)NCCOc1ccc2c(c1)CCC2 | 12.38%
30 | COc1ccc(C2CCCN2S(=O)(=O)N(C)C)cc1 (stereo not drawn) | -0.3722%
31 | C[C@@H]1CN(C2CCN(Cc3nn(C)c4cccc(Cl)c34)CC2)C[C@H](C)O1 | -2.477%
32 | O=C(O)C(F)(F)F.c1cnc(NC2COC3(CCN(Cc4cc[nH]n4)CC3)C2)nc1 (stereo not drawn) | -22.6%
33 | CC(C)C(=O)N(C)Cc1nc(N2CCCC2)ncc1-c1ccncc1.Cl | 19.59%
34 | Cc1noc(CS(=O)(=O)C(C)C(=O)N(C)c2ccccc2)n1 (stereo not drawn) | 6.585%
35 | Cc1cnn(CCNCc2csc(-c3ccsc3)n2)c1 | 107.8%
36 | O=c1c2cnc(N3CCOCC3)nc2ccn1Cc1ccco1 | -1.985%
37 | COc1cc(C#N)ccc1OC12CCCN(CC1)C2 (stereo not drawn) | -7.079%
38 | CCc1onc(C)c1C(=O)N1CCC(c2cc3ncccc3cn2)CC1 | 13.11%
39 | COCCn1ccnc1CN(Cc1ccccn1)Cc1sccc1C | 88.17%
40 | Cn1cc(C2CC(=O)NC23CCN(Cc2ccncc2)CC3)cn1.O=C(O)C(F)(F)F.O=C(O)C(F)(F)F (stereo not drawn) | -12.84%
41 | CC(C)CN1CCC2(CCCNC2)C1=O.Cl (stereo not drawn) | -13.24%
42 | COc1ccc(NC(=O)CCc2c(C)nc3cc(O)nn3c2C)cn1 | 61.44%

Row | Compound | Percent Effect
43 | Fc1cnc(N2CCO[C@H]3[C@H](OCCN4CCCC4)CC[C@@H]32)nc1.O=C(O)C(F)(F)F | -1.217%
44 | O=C(CS(=O)(=O)c1ccccn1)NC1CCCc2ccccc21 (stereo not drawn) | 34.88%
45 | Cc1nc(CN2CCO[C@@H]3CN(Cc4cccs4)C[C@@H]3C2)cs1.O=C(O)C(F)(F)F.O=C(O)C(F)(F)F | -15.47%
46 | Cc1[nH]c2ccc(C#N)cc2c1CCNc1ncnc2c1CCNCC2 | 7.503%
47 | Cc1cccc(CN2C(=O)C[C@@H]3[C@@H]2CCN3Cc2ccsc2)n1.O=C(O)C(F)(F)F.O=C(O)C(F)(F)F | -5.235%
48 | CN(C)Cc1nc(C(=O)N2CCCC(COc3ccc(F)cc3)C2)cs1 (stereo not drawn) | -4.47%
49 | Cc1noc(C)c1CN1C[C@@H]2COC[C@@H](CC(=O)N3CCCCO3)[C@@H]2C1.O=C(O)C(F)(F)F | -4.663%
50 | Cc1nc(CN2CCC3(CCCN(Cc4cccnc4)C3)C2=O)cs1.O=C(O)C(F)(F)F.O=C(O)C(F)(F)F.O=C(O)C(F)(F)F (stereo not drawn) | -21.24%
51 | CNC(=O)NCC1CCC2(CCN(C(=O)c3cccnc3)CC2)CO1.O=C(O)C(F)(F)F (stereo not drawn) | 9.868%
52 | CN1CCCCC1c1ncc2c(n1)CCN(Cc1ccc(Cl)c(F)c1)C2 (stereo not drawn) | 103.7%
53 | Cc1cnc(N2CCc3c(CNc4ccnc(C)n4)cncc3C2)nc1.Cl | 12.07%
54 | O=C(Cc1cccc(Cl)c1)N[C@@H]1CCNC[C@H]1O | -8.967%
55 | O=C(c1ccco1)N1C(CN2CCOCC2)[C@]2(O)CC[C@H]1CC2 (stereo partly drawn) | 30.59%
56 | O=C(O)C(F)(F)F.O=C1COC2(CCN(Cc3ccco3)CC2)CN1 | -45.46%
57 | CCOC(=O)N1CCC2(CC1)N=C(CCC(C)C)NC2=O | 12.74%
58 | CCCN(Cc1nc2ccccc2[nH]1)Cc1ccccc1OC | 67.04%
59 | Cn1cc(N2CC3(CCN(Cc4nccs4)CC3)OCC2=O)cn1.O=C(O)C(F)(F)F | -26.5%
60 | CCCn1cc(-c2cc(-c3ccoc3)c(C#N)c(N)n2)c(C)n1 | 75.39%
61 | CCn1ncc2c1C(COC)CN(c1ncc(F)cn1)C2.O=C(O)C(F)(F)F.O=C(O)C(F)(F)F (stereo not drawn) | 55.18%
62 | Oc1nc(N2CCCC2)nc2c1CCN(Cc1ccsc1)CC2 | -11.88%
63 | Cc1nc2c(Nc3ccc(C#N)cc3)nc(N)nc2n1C | 5.734%
